Assay results reported in publication PMC4336329 (PLoS ONE, 2015).
The campaign covered roughly 310,000 compounds. About 14,000 (4.5%) showed an effect of 50% or more. Effects have a minus sign here. This is one part of a sample in which strong results are shown more often than they occur.

Target: human ether-à-go-go-related gene (hERG) potassium channel (human, UniProt Q12809)
Assay: primary screen, population patch clamp on CHO cells stably expressing hERG; higher = less effect of the substance
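Note: peak tail current of the secondary pulse compared with the same well before compound.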

human ether-à-go-go-related gene (hERG) potassium channel, sequence (Q12809 whole entry, looked up): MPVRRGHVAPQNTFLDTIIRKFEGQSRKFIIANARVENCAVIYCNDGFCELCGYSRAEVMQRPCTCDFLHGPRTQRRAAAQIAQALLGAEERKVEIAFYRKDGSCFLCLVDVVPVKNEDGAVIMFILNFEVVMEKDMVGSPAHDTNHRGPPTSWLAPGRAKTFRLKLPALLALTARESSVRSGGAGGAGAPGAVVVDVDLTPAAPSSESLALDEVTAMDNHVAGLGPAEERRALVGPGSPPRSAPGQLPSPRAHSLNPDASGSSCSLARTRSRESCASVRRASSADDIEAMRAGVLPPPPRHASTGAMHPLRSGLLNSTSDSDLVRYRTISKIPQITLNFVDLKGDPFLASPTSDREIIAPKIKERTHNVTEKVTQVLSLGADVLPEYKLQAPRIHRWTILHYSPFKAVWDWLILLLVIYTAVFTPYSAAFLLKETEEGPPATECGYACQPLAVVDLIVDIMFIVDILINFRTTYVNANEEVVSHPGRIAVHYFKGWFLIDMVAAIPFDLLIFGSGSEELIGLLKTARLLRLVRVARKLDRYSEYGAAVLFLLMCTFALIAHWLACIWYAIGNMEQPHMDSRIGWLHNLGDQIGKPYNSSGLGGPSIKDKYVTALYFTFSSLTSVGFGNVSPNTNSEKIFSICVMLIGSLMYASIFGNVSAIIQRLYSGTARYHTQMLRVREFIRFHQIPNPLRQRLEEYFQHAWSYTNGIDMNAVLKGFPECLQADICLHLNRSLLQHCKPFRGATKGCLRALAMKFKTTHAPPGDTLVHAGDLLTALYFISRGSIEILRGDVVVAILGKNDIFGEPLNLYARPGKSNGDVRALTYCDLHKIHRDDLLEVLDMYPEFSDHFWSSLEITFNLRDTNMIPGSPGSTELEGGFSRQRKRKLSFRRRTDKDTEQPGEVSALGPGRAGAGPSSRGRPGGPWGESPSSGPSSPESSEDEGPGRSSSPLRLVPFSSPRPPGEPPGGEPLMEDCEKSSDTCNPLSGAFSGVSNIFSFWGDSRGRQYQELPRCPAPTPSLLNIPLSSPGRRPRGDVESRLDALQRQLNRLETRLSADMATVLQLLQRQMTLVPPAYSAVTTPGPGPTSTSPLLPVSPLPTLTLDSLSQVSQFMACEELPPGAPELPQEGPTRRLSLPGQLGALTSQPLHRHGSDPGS

Structure (SMILES)	hERG current change (%, negative = inhibition) at 10uM [%]
COCCNC(=O)c1cccc(OC2CCN(Cc3ccc(C(C)C)cc3)CC2)c1	-70.7
Cc1cc(-c2nc(C)c(-c3nnc(SCC(=O)Nc4ccc(Cl)cc4)n3C)s2)no1	2.4
CC(C(=O)Nc1cccnc1)n1cc([N+](=O)[O-])cn1 (stereo not drawn)	17.7
CCN1CCCC1CNS(=O)(=O)c1ccc(F)c(Cl)c1 (stereo not drawn)	9.12
O=C(COc1ccc(F)cc1Cl)Nc1cc(S(=O)(=O)N2CCOCC2)ccc1N1CCCCC1	4.24
CC(C)n1c(N2CCN(CC(=O)Nc3ccc4c(c3)OCCO4)CC2)nc2ccccc21	-65.4
COc1nc2c(C)cccc2cc1-c1noc(-c2ccco2)n1	-8.01
COc1ccccc1NC(=O)CCSc1nnc(-c2ccncc2)o1	-2.96
CCOc1cc(CNCCN(C)C)c(Cl)cc1OCC(=O)NCCc1ccccc1.Cl	-10.8
COc1ccccc1N1CCN(c2cnccn2)CC1	-2.25
C/C(=N\NC(=O)COc1ccccc1F)c1cc2ccccc2o1	3.99
Cc1nnc2ccc(N3CCCC3)nn12	6.22
CCc1nnc(NC(=O)CSc2ccc(-c3ccc(C)cc3)nn2)s1	9.49
Cc1ccc([N+](=O)[O-])c(OCCN2CCc3ccccc3C2)c1.O=C(O)C(=O)O	-23.3
CCOc1ccc(Br)cc1CNCc1cccnc1	-10.2
CN(C)/C=C(\C(=O)c1ccc(F)cc1F)c1nnnn1-c1ccccc1	21.1
CCC(C(=O)Nc1ccccc1OC)n1c(C(=O)OC)cc2ccsc21 (stereo not drawn)	-11.3
CC(C)Cc1nc(N2CCN(C(=O)C(C)C)CC2)c(C#N)c2c1CCC2	-27.2
CC1(C)CC(CNCCC(c2ccc(F)cc2)c2ccco2)CCO1 (stereo not drawn)	-62.5
Cc1ccc(-c2csc3ncnc(N4CCN(Cc5ccccc5)CC4)c23)cc1	18
C=CCn1c(Cc2ccccc2)n[nH]c1=S	11.7
Cc1cc2sc3ccccc3c(=O)c2c(C)c1O	21.6

Structure (SMILES)	hERG current change (%, negative = inhibition) at 10uM [%]
O=C(O)CCc1nc2ccccc2c(=O)[nH]1	38.7
CCOc1cc(S(=O)(=O)NCCCN2CCOCC2)ccc1F	3.16
COc1cc(OC)c(NS(=O)(=O)c2cc(C(=O)OC(C)C(=O)NC3CC3)c(Cl)cc2Cl)cc1Cl (stereo not drawn)	-37
COc1ccc(-c2cc(C)no2)cc1S(=O)(=O)NCCCN1CCN(c2ccccc2)CC1	-68
Cl.O=C(NN1CCN(Cc2ccccc2)CC1)c1ccc(N2CCOCC2)c([N+](=O)[O-])c1	-66.6
Cc1ccc(S(=O)(=O)NCCC(=O)OCc2ccc([N+](=O)[O-])cc2)cc1C	-42.3
CC(C)(C)CC(C)(C)NCC(O)COCCOc1ccc(Br)cc1.Cl (stereo not drawn)	-32.8
Cc1csc(NC(=O)C2CCN(S(=O)(=O)c3cccs3)CC2)n1	-27.3
N/C(Cc1ccc([N+](=O)[O-])cc1)=N\OC(=O)C(c1ccccc1)c1ccccc1	-66.9
COc1ccc(CN2CCN(Cc3c[nH]c4ccccc34)CC2)cc1.O=C(O)C(=O)O	-67.5
CN1CCCN(C(=O)COc2ccc(Br)cc2)CC1	-17.3
COc1cc(OC)cc(C(=O)NCC(=O)N2CCCCC2)c1	9.25
CC(C)(CN1CCCC1)NS(=O)(=O)c1ccc(Cl)cc1	29.6
O=C(c1ccc2c(c1)OCO2)N1CCN(c2ccccc2)CC1	-10.9
CCOc1cc(-c2nc3cc(C)ccn3c2NCC2CCCO2)ccc1O (stereo not drawn)	-72.2
COCCn1c(SCC(=O)N2CC(=O)Nc3ccccc32)nc2ccccc21	-2.29
CC1CCc2c(nc3sc4c(c3c2N)CCCC4)C1 (stereo not drawn)	-11.5
CN(c1ccc(C(=O)NCCSCc2c(F)cccc2Cl)cc1)S(C)(=O)=O	1.6
O=C(Nc1nccs1)C1CCCN1/C=C/C(=O)C(F)(F)F (stereo not drawn)	13.9
COC(=O)[C@@]1(Cc2ccc(OC)cc2)[C@H]2c3cc(C(=O)N4CCCC4)n(C[C@H](O)CO)c3C[C@H]2CN1C(=O)c1ccccc1	-1.32
C=CCn1c(SCC(=O)N(C)C2CCS(=O)(=O)C2)nc2ccccc2c1=O (stereo not drawn)	-50
Cc1[nH]c2ccccc2c1C(=O)CSc1nc2ccccc2c(=O)n1CCCN1CCOCC1	-5.57

Structure (SMILES)	hERG current change (%, negative = inhibition) at 10uM [%]
CCOC(=O)CNC(=O)c1ccc(Br)s1	-9.48
CC(Oc1ccccc1)C(=O)N1CCN(c2ccc(N3CCCCC3)nn2)CC1 (stereo not drawn)	-28.5
Cc1c(NC(=O)C(C)OC(=O)CC2CC3CCC2C3)c(=O)n(-c2ccccc2)n1C (stereo not drawn)	-9.36
Cc1cc(N2CCOCC2)n2nc(C)c(-c3ccc(Cl)cc3)c2n1	8.58
CCOc1ccccc1NC(=O)NC1CC2CCCC(C1)N2Cc1nnnn1CCc1ccccc1 (stereo not drawn)	-5.67
Cc1ccc(N2C(=O)C3C4CC(=O)C(c5ccccc54)C3C2=O)cc1 (stereo not drawn)	2.69
COc1ccccc1CCNC(=O)CCC(=O)N1CC2C[C@@H](C1)Cn1c2cccc1=O	6.31
COc1ccccc1N1CCN(C(=O)c2cc(C(=O)N3CCN(c4ccccc4OC)CC3)cc([N+](=O)[O-])c2)CC1	-0.436
CCn1c(COc2ccccc2)nnc1SCC(=O)Nc1ccc2c(c1)OCCO2	-6.9
CCOc1ccc(NC(=O)CN2CCN(c3ccc(F)cc3)CC2)cc1	-22.2
COc1ccc(OC)c(-c2csc(NC(=O)Cc3ccccc3OC)n2)c1	-0.305
COc1ccc(CCNCc2c(OC)ccc3ccccc23)cc1.O=C(O)C(=O)O	-44.9
COc1ccc(CCNS(=O)(=O)c2ccc(S(=O)(=O)N3CCCC3)cc2)cc1OC	-6.61
CC(C)(C)C(=O)NCCCc1nc2ccccc2n1CCCOc1ccc(Cl)cc1	-57.2
NC(=O)c1ccc(NC(=O)CN2CCN(c3ccccc3)CC2)cc1	12.6
Cc1c(-c2cccc(Cl)c2)nc2ccccc2c1C(=O)N1CCC2(CC1)OCCO2	-47.4
CCOc1cccc(/C=N/Nc2ccc(S(=O)(=O)N(CC)CC)cn2)c1O	6.79
OC(CNC1Cc2ccccc2C1)COc1ccc(Cl)cc1 (stereo not drawn)	-68.8
NC(=O)Cn1cc(C(=O)c2ccccc2F)c2ccccc21	25.1
Cc1nc2ccccc2c(=O)n1/N=C/c1ccccn1	-3.77
CCN(CC(=O)Nc1ccc(OC)cc1)C(=O)c1cc(-c2cccs2)nn1-c1ccccc1	-15.4
COc1ccc(CN2C(=O)NC3(CCCc4ccccc43)C2=O)cc1F (stereo not drawn)	-14.4

Structure (SMILES)	hERG current change (%, negative = inhibition) at 10uM [%]
CCOc1ccc(N2CC(C(=O)NCCCc3ccccc3)CC2=O)cc1 (stereo not drawn)	-51.2
Cn1c(N)c(C(=O)COC(=O)COc2ccccc2C#N)c(=O)n(C)c1=O	-23.2
COc1ccc(Cl)c(NCCC(=O)O)c1	15.5
Cc1ccc(NC(=O)CN(C)CC(=O)Nc2sc3c(c2C(N)=O)CCC3)cc1	-55.5
COCCN(CCOC)c1nc(-c2ccccc2)nc2ccccc12	-68.2
N/C(Cc1ccc([N+](=O)[O-])cc1)=N\OC(=O)Cc1ccccc1	-50.7
O=C(NCC(O)c1ccccc1)c1cccc(S(=O)(=O)N2CCOCC2)c1 (stereo not drawn)	-18.1
O=C(O)CCc1nc2cccnc2n1Cc1ccccc1	-24.6
CN1CCN(C(=O)/C(=C/c2ccccc2)c2ccccc2)CC1	-54.8
CCOC(=O)c1c(OCCO)nn(-c2ccc(Cl)cc2)c1N	-51.8
COc1ccc(NC(=S)N2CCN(S(C)(=O)=O)CC2)cc1OC	4.68
COc1ccccc1OCCCCN1CCN(c2ccccc2OC)CC1.O=C(O)C(=O)O	-43.1
CN1CCC(N(CCc2ccccc2)C(=O)CCC(=O)O)CC1	-1.87
CCCCNC(=O)CSc1nc2ccccc2n1S(=O)(=O)c1ccc(Br)cc1	-0.913
O=C1CC2(CCN(C(=O)COc3ccc(Cl)cc3)CC2)Oc2ccccc21	-85.8
Cc1ccc(-n2nc3c(=O)n(CC(=O)NCc4cccs4)nc(C)c3c2C)cc1	-20.1
O=C(NCCN1CCOCC1)c1cccc(S(=O)(=O)N2CCCC2)c1	6.43
O=C(NC(=S)Nc1ccc2nc[nH]c2c1)c1ccccc1	12.4
CC(=O)Nc1ccc(NC(=O)CSc2nnc(C)n2-c2ccccc2)cc1	26.1
CCOc1ccccc1N1CC(C(=O)Nc2ccccc2N2CCOCC2)CC1=O (stereo not drawn)	12.5
Cc1ccc2cc(CCNS(=O)(=O)c3ccc(F)cc3)c(=O)[nH]c2c1C	10.9
